GIRK2 activator: Activates human GIRK2-containing potassium channels; P48051; HEK293 GIRK2/NPY4 cells, thallium flux fluorescence; activation (% efficacy), % for hits at 37.5 µM; 34,000 tested, under 10 active; AID 1259324;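 active means primary screen hit, no activity in plain HEK293 cells, and in GIRK2-only cells above 5% efficacy rising with concentration; inactive means the rest, including fluorescent compounds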;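 further: efficacy is normalized control-subtracted fluorescence 15 s after thallium addition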
AMPAR-TARP mod: modulates AMPAR-stargazin complexes; O88602+P19491; HEK293 GluA2+stargazin, membrane potential dye (FDSS), glutamate EC50; hits were called plate by plate, in both directions; calls only at 30 µM; hit rate 3.5% among 40,000;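 active means any of four per-well response measures lying three or more SD from its plate-wide compound average, in either direction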
* marks the source's active call; other numbers are inactive results. Only a selection was taken, and hits are over-represented in it overall.

Screening Cc1cc(C)c(-c2ccc(=O)n(CC(=O)N3CCOCC3)n2)cc1C returned GIRK2 activator inactive and AMPAR-TARP mod inactive.
For Cn1c(=O)c2c(nc(NCc3ccccc3)n2CC(=O)N=Nc2c(O)[nH]c3ccccc23)n(C)c1=O the results were AMPAR-TARP mod active.
Screening O=C(CSc1cc(N2CCN(c3ccccc3F)CC2)ncn1)N1CCc2ccccc21 returned GIRK2 activator inactive and AMPAR-TARP mod inactive.
`COc1ccc(Cl)cc1N1CC(c2nc3ccccc3n2CC(=O)NC(C)C)CC1=O` (stereo not given) gave GIRK2 activator inactive and AMPAR-TARP mod inactive.
Screening COc1ccccc1Cc1noc(C2CN(CC(=O)NC3CC3)C2)n1 returned GIRK2 activator inactive.
Screening Cc1ccc(CNC(=O)CSC2=NS(=O)(=O)c3ccccc3N2)cc1 returned AMPAR-TARP mod inactive.
For O=C(Cc1ccc(F)cc1)NCCC(O)c1ccccc1 (stereo not given) the results were GIRK2 activator inactive and AMPAR-TARP mod inactive.
O=C(c1ccc([N+](=O)[O-])o1)N(C(=O)N1CCCCC1)c1ccc(Cl)cc1 was read as AMPAR-TARP mod active.
Cc1cc(C)c2c(n1)nn1c(N3CCCCC3)cc(C)nc21 was read as GIRK2 activator inactive and AMPAR-TARP mod active.
O=C(NCc1ccc2c(c1)OCO2)C(=O)NCC1CCN(C(=O)c2ccncc2)CC1 was read as GIRK2 activator inactive and AMPAR-TARP mod active.
Screening COc1cc(CN2CCC(COCc3ccccc3)CC2)cc(OC)c1 returned GIRK2 activator inactive and AMPAR-TARP mod active.
Screening Cc1cc(C)n(CC(=O)Nc2ccccc2F)c(=O)c1-c1nc(-c2ccc(Cl)cc2)no1 returned GIRK2 activator inactive and AMPAR-TARP mod inactive.
Screening Cc1cc(N2CCOCC2)nc(N2CCN(C(=O)c3cnccn3)CC2)n1 returned GIRK2 activator inactive and AMPAR-TARP mod active.
`Cc1cccc(NC(=O)CCc2csc(NC(=O)c3cccs3)n2)c1C` gave GIRK2 activator inactive and AMPAR-TARP mod inactive.
`O=C(C1CC1)N1CCc2ccc(NS(=O)(=O)c3ccc4c(c3)OCCO4)cc21` gave GIRK2 activator inactive and AMPAR-TARP mod inactive.
Screening COc1ccc(Nc2cc(C)nc(NCCNC(=O)c3cnccn3)n2)cc1 returned GIRK2 activator inactive and AMPAR-TARP mod active.
For COc1ccccc1C(=O)NCCNc1ccc(Nc2cccc(C)n2)nn1 the results were GIRK2 activator inactive.
For CCOc1ccc(S(=O)(=O)NCC2CCN(C(C)C)CC2)cc1F the results were AMPAR-TARP mod inactive.
COc1ccc(CCC(=O)NC2CNC(=O)C2)cc1 (stereo not given) was read as GIRK2 activator inactive.
For CC1C(=O)NCCN1C(=O)c1nc2ccccc2s1 (stereo not given) the results were GIRK2 activator inactive and AMPAR-TARP mod inactive.
CC1CN(C)CCN1CC1CCN(C(=O)/C=C/c2ccccc2)CC1 (stereo not given) was read as GIRK2 activator inactive and AMPAR-TARP mod inactive.
Screening COc1ccc2nc(-c3ccc(Cl)c(NC(=O)c4cccs4)c3)cn2n1 returned GIRK2 activator inactive.
`O=C(Cc1cc(-c2ccc3c(c2)OCO3)on1)NCc1ccc2c(c1)OCO2` gave GIRK2 activator inactive and AMPAR-TARP mod inactive.
For Cc1ccnc(Nc2ccc(NCCNC(=O)c3c(F)cccc3F)nn2)c1 the results were GIRK2 activator inactive.
For COc1cccc(C(CNC(=O)Nc2ccc(Cl)cc2)N2CCOCC2)c1 (stereo not given) the results were GIRK2 activator inactive and AMPAR-TARP mod active.
Screening O=C(Cc1ccc(F)cc1)Nc1cc(-c2cccs2)nn1CCO returned GIRK2 activator inactive and AMPAR-TARP mod inactive.
For CCCOc1ccc(S(=O)(=O)NCC2CCN(C(=O)c3ccccc3F)CC2)cc1C the results were GIRK2 activator inactive and AMPAR-TARP mod inactive.
COc1ccc(Cl)cc1NC(=O)NCC(O)Cc1ccccc1 (stereo not given) was read as GIRK2 activator inactive and AMPAR-TARP mod active.
Screening O=C(CC1SC(=O)N(Cc2ccccc2)C1=O)Nc1ccc([N+](=O)[O-])cc1 (stereo not given) returned GIRK2 activator inactive and AMPAR-TARP mod active.
`COCCN(CCOC)S(=O)(=O)CCNC(=O)c1ccccc1` gave AMPAR-TARP mod inactive.
`COc1ccc(OC)c(C(=O)/C=C/c2ccccc2Cl)c1` gave AMPAR-TARP mod active.
COc1ccc(Nc2nc(N3CCNCC3)nc3ccccc23)c(OC)c1 was read as AMPAR-TARP mod active.
For Cc1nnc2ccc(OCCNS(=O)(=O)c3cc(F)ccc3F)nn12 the results were GIRK2 activator inactive and AMPAR-TARP mod inactive.
Screening COc1ccc(F)cc1S(=O)(=O)Nc1cccc(-c2ccc(=O)n(C)n2)c1 returned GIRK2 activator inactive and AMPAR-TARP mod active.
`COC1CS(=O)(=O)CC1OC` (stereo not given) gave AMPAR-TARP mod active.
For COc1ccc(CNC(=O)C(=O)Nc2ccc(NC(C)=O)cc2)cc1 the results were GIRK2 activator inactive and AMPAR-TARP mod inactive.
For C#CCn1c(SCCOc2cccc(OC)c2)nc2ccccc21 the results were AMPAR-TARP mod active.
`CCNC(=O)Cn1c(NCC)nc2c1c(=O)n(C)c(=O)n2C` gave GIRK2 activator inactive.
Screening COCCn1nnn(-c2ccc(NC(=O)C3(c4cccs4)CCCC3)cc2)c1=O returned GIRK2 activator inactive and AMPAR-TARP mod inactive.
`COc1cc(C)c(C)cc1S(=O)(=O)Nc1ccc2c(c1)CCCN2S(C)(=O)=O` gave AMPAR-TARP mod inactive.
For O=C(Nc1cccc(Cl)c1)N1CCC2(CC1)NC(=O)N(Cc1ccccc1)C2=O the results were GIRK2 activator inactive and AMPAR-TARP mod active.
Cc1nnc(NC(=O)c2ccc(S(=O)(=O)Nc3ccc(OC(F)(F)F)cc3)o2)s1 was read as GIRK2 activator inactive and AMPAR-TARP mod inactive.
`Cc1cc(C)n(CCNC(=O)Cn2c(-c3cnccn3)nc3ccccc32)n1` gave GIRK2 activator inactive and AMPAR-TARP mod inactive.
For O=C(Nc1ccc2scnc2c1)c1ccc(S(=O)(=O)N2CCCCCC2)cc1 the results were GIRK2 activator inactive and AMPAR-TARP mod inactive.
For CC(=O)Oc1ccc2c(-c3cc4cc(Br)ccc4oc3=O)cc(=O)oc2c1 the results were AMPAR-TARP mod inactive.
Screening CC(Oc1ccccc1)C(=O)Nc1cccc(-c2cnc3n2CCC3)c1 (stereo not given) returned GIRK2 activator inactive and AMPAR-TARP mod inactive.
Screening O=C(NCc1ccccc1)C(=O)NCC(c1cccs1)N1CCOCC1 (stereo not given) returned GIRK2 activator inactive and AMPAR-TARP mod inactive.
Screening O=C(Cc1cccc2ccccc12)Nc1ccc2c(c1)CCCN2C(=O)c1ccccc1 returned GIRK2 activator inactive and AMPAR-TARP mod inactive.
`CCCOc1cn(-c2ccc(F)cc2)nc1C(=O)NCc1ccc(F)cc1` gave GIRK2 activator inactive and AMPAR-TARP mod inactive.
`OC(CNC12CC3CC(CC(C3)C1)C2)Cn1c2ccccc2c2ccccc21` (stereo not given) gave AMPAR-TARP mod inactive.
Screening O=C(NCc1cccc2ccccc12)Nc1ccc(Cl)c(N2CCCS2(=O)=O)c1 returned GIRK2 activator inactive and AMPAR-TARP mod active.
COc1ccc(-c2cc(=O)n(CC(=O)Nc3cc(C)cc(C)c3)cn2)cc1 was read as GIRK2 activator inactive.
O=S(=O)(c1cccs1)N1CCN(c2ccc(-c3ccccc3)nn2)CC1 was read as GIRK2 activator inactive and AMPAR-TARP mod inactive.

Screens as filed in PubChem BioAssay.
